Experimental data published in PubChem BioAssay (Tox21).
Where “and” joins values, the source holds several entries; their conditions need not be identical. Identical values can stand only once. Results filed as inconclusive are left out. More than one record can exist for a structure, and the calls need not agree. Calls of active or inactive are those of the source. Unless noted, the call rests on the fitted dose curve.

Key:
[1] = Nuclear factor erythroid 2-related factor 2/antioxidant responsive element (Nrf2/ARE) small molecule agonists: qHTS cell viability counter screen in human keratinocytes (AID 1919968; active means well fitted curve in the direction sought with a large enough effect in the repeat runs; an effect the other way counts as inactive or inconclusive; further: nearly all actives have a fitted effect of over 55% in size)
Summary of the method: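 KeratinoSens cells (HaCaT keratinocytes stably carrying an ARE-luciferase reporter) were seeded at 1,500 cells/well and rested 5 h at 37 C/5% CO2. They were then exposed to compounds in DMSO for 23 h. Viability was read by CellTiter-Fluor fluorescence after 1 h.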

[2] = Nuclear factor erythroid 2-related factor 2/antioxidant responsive element (Nrf2/ARE) small molecule agonists: luciferase reporter gene qHTS assay in human keratinocytes (AID 1919969); further: nearly all actives have a fitted effect of over 35% in size; further: potency means the concentration at half of the fitted maximal effect
[3] = target: Gonadotropin-releasing hormone receptor (Homo sapiens) (UniProt P30968); assay: Human gonadotropin-releasing hormone receptor (GnRHR) small molecule agonists, calcium flux assay in GnRHR-HEK293 cells (AID 1920063); further: nearly all actives have a fitted effect of over 35% in size
Summary of the method: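 HEK293 cells stably expressing human GnRHR were plated 18 h at 37 °C, loaded with calcium dye 1 h at 37 °C, then given compound in agonist mode; fluorescence (Ex/Em 480/540) read kinetically for 3 min at 1 s intervals.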

[4] = target: KiSS-1 receptor (Homo sapiens) (UniProt Q969F8); assay: Human kisspeptin (KISS1R) small molecule agonists, calcium flux assay in KISS1R-HEK293 cells (AID 1920064; active means well fitted curve in the direction sought with a large enough effect in the repeat runs; an effect the other way counts as inactive or inconclusive)
Summary of the method: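 HEK293 cells stably expressing human KISS1R were plated 18 h at 37 °C, loaded with calcium dye for 1 h at 37 °C, then given compound by pin tool. Fluorescence (Ex/Em 480/540) was read kinetically for 3 min.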

[5] = G protein-coupled receptor (GPCR) small molecule agonists, calcium flux assay: HEK293 wild type cell line counter screen (AID 1920065)
Summary of the method: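 Cells were plated and cultured 18 h at 37 C/5% CO2, then loaded with calcium dye for 1 h at 37 C. Compounds in DMSO were pin-transferred in agonist mode, and fluorescence (Ex/Em 480/540) was read kinetically for 3 min at 1 s intervals.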

[6] = p53 small molecule agonists, cell-based qHTS assay with human liver microsomes (AID 1963577);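 further: p53 response element beta-lactamase reporter cells with liver microsomes plus NADPH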
Summary of the method: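 Steps: plate p53RE-bla cells, incubate 5 h at 37 C; add compound in DMSO; add microsomes (0.5 mg/mL final) and NADPH (0.5 mg/mL final); incubate 16 h at 37 C; add LiveBLAzer, 2 h RT; read fluorescence.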

[7] = p53 small molecule agonists, cell-based qHTS assay with rat liver microsomes (AID 1963578)
Summary of the method: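 Metabolic activation is supplied by rat liver microsomes with NADPH (each 0.5 mg/mL final). p53RE-bla cells incubate with compound 16 h at 37 C; reporter activity is measured by LiveBLAzer fluorescence.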

[8] = p53 small molecule agonists, cell-based qHTS assay with human liver microsomes: qHTS cell viability counter screen (AID 1963579); further: nearly all actives have a fitted effect of over 45% in size; further: potency means the concentration at half of the fitted maximal effect
Summary of the method: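 After the 460/530 nm beta-lactamase read, CellTiter-Glo was added to the same wells and luminescence measured after 30 min at room temperature, giving viability of p53RE-bla cells treated 16 h with compounds plus microsomes and NADPH.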

[9] = p53 small molecule agonists, cell-based qHTS assay with rat liver microsomes: qHTS cell viability counter screen (AID 1963580); further: nearly all actives have a fitted effect of over 45% in size
Summary of the method: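 HCT-116 p53RE-bla, 4,000 cells/well, 5 h pre-incubation; cpd + rat liver microsomes 0.5 mg/mL + NADPH 0.5 mg/mL (final); 16 h, 37 C; CellTiter-Glo, 30 min RT; luminescence.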

[10] = p53 small molecule agonists, cell-based qHTS assay: qHTS cell viability counter screen (AID 1963581); further: nearly all actives have a fitted effect of over 45% in size
Summary of the method: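 p53RE-bla HCT-116 cells were exposed to compounds for 16 h at 37 C; after the beta-lactamase FRET read in the same wells, CellTiter-Glo was added and luminescence (intracellular ATP) read after 30 min at room temperature.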

[11] = p53 small molecule agonists, cell-based qHTS assay (AID 1963582; active means well fitted activation curve with a large enough effect in the signal ratio in the repeat runs, not every such curve was filed as active; the % refers to the signal ratio)
Summary of the method: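 p53RE-bla beta-lactamase reporter cells rested 5 h at 37 C/5% CO2, then received compounds in DMSO by pin transfer and were incubated 16 h at 37 C. LiveBLAzer B/G FRET substrate was loaded for 2 h at room temperature before fluorescence reading.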

[12] = target: 5-hydroxytryptamine receptor 2A (Homo sapiens) (UniProt P28223); assay: 5-hydroxytryptamine receptor 2A (HTR2A) small molecule antagonists, cell-based qHTS assay (AID 1963586); further: nearly all actives have a fitted effect of over 45% in size; further: potency means the concentration at half of the fitted maximal effect
Summary of the method: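 Antagonist-mode intracellular calcium assay: DOI (4 nM) added after 5 min compound pre-incubation at room temperature to dye-loaded HTR2A-CHO cells. Fluorescence followed for 3 min, sampled every second.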

[13] = target: 5-hydroxytryptamine receptor 2A (Homo sapiens) (UniProt P28223); assay: 5-hydroxytryptamine receptor 2A (HTR2A) small molecule agonists, cell-based qHTS assay (AID 1963587); further: nearly all actives have a fitted effect of over 30% in size; further: potency means the concentration at half of the fitted maximal effect
Summary of the method: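 Kinetic calcium-flux fluorescence (2 min, 1 sec intervals) after compound addition in agonist mode. HTR2A-CHO cells were cultured 18 h, then dye-loaded 1 h at 37 C.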

[14] = target: Muscarinic acetylcholine receptor M1 (Homo sapiens) (UniProt P11229); assay: Cholinergic receptor muscarinic 1 (CHRM1) small molecule antagonists, cell-based qHTS assay (AID 1963588); further: nearly all actives have a fitted effect of over 40% in size
Summary of the method: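 CHRM1-CHO calcium-flux assay, antagonist mode. Cells were seeded 18 h, dye-loaded 1 h at 37 C and given compound for 5 min at RT, then acetylcholine was added at 50nM. FDSS fluorescence was read 3 min; 15 concentrations, three runs.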

[15] = target: Muscarinic acetylcholine receptor M1 (Homo sapiens) (UniProt P11229); assay: Cholinergic receptor muscarinic 1 (CHRM1) small molecule agonists, cell-based qHTS assay (AID 1963589); further: nearly all actives have a fitted effect of over 35% in size
Summary of the method: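 CHO cells stably expressing human CHRM1, seeded 18 h at 37 C/5% CO2, dye-loaded 1 h at 37 C, then given compound in agonist mode; intracellular calcium fluorescence read kinetically at 1 s intervals. Fifteen concentrations, three independent runs.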

[16] = cAMP Responsive Elements (CRE) small molecule agonists, cell-based qHTS assay (AID 1963590)
Summary of the method: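 CRE-bla HEK 293T cells in DMEM with 10% dialyzed FBS, NEAA, pyruvate and 25 mM HEPES were plated 18 h at 37 C/5% CO2, then exposed to compounds in DMSO for 3 h before LiveBLAzer B/G FRET substrate addition.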

[17] = cAMP Responsive Elements (CRE) small molecule antagonists, cell-based qHTS assay (AID 1963591; active means well fitted inhibition curve with a large enough effect in the signal ratio in the repeat runs, not every such curve was filed as active; the % refers to the signal ratio)
Summary of the method: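 CRE-bla HEK293T cells were plated 18 h at 37 °C/5% CO2, pinned with compound in DMSO, then stimulated with NKH477 at 0.25 uM final for 3 h. LiveBLAzer B/G FRET substrate was added and plates incubated 2 h at room temperature.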

[18] = target: Beta-2 adrenergic receptor (Homo sapiens) (UniProt P07550); assay: Adrenergic beta2 receptor (ADRB2) small molecule antagonists, cell-based qHTS assay (AID 1963592); further: series mostly up to about 92 µM; nearly all actives have a fitted effect of over 50% in size
Summary of the method: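 Cells (CHO, stable ADRB2 overexpression) incubated 18-20hr at 37C; compounds added from DMSO; agonist mix (1nM isoproterenol, 100uM IBMX, 25uM Ro-20-1724) added; 0.5hr RT; d2-cAMP and anti-cAMP-cryptate added; 1hr RT; 665/615 nm read.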

[19] = target: D(2) dopamine receptor (Homo sapiens) (UniProt P14416); assay: Dopamine D2 receptor (DRD2) small molecule agonists, cell-based qHTS assay (AID 1963594); further: nearly all actives have a fitted effect of over 35% in size
Summary of the method: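 cAMP accumulation in DRD2-HEK293 cells measured by HTRF after 1 h detection; compounds added 10 min before NKH477 (200nM […]) forskolin-analogue stimulation, 30 min at room temperature, with Ro20-1724 present at 0.1 mM final.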

[20] = target: D(2) dopamine receptor (Homo sapiens) (UniProt P14416); assay: Dopamine D2 receptor (DRD2) small molecule antagonists, cell-based qHTS assay (AID 1963595; active means well fitted inhibition curve with a large enough effect in the signal ratio in the repeat runs, with a control signal flat; the % refers to the signal ratio)
Summary of the method: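 Readout: HTRF cAMP, cAMP-d2 competing with cellular cAMP for anti-cAMP cryptate, read after 1 h. Cells: DRD2-HEK293. Conditions: 0.1 mM Ro20-1724, 12 nM quinpirole, 200 nM NKH477, 30 min RT.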

Measured: Potency

Chain of Gonadotropin-releasing hormone receptor (Homo sapiens) (P30968 whole entry, looked up): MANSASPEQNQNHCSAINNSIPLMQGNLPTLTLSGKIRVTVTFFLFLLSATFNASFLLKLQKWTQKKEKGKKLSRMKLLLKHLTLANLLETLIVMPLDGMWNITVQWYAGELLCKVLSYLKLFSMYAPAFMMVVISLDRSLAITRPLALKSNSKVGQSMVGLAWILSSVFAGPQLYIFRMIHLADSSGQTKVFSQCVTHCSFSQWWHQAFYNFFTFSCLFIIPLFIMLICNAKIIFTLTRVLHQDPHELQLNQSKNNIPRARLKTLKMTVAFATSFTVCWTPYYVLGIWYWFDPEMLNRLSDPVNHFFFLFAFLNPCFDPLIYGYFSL
Chain of Muscarinic acetylcholine receptor M1 (Homo sapiens) (P11229 whole entry, looked up): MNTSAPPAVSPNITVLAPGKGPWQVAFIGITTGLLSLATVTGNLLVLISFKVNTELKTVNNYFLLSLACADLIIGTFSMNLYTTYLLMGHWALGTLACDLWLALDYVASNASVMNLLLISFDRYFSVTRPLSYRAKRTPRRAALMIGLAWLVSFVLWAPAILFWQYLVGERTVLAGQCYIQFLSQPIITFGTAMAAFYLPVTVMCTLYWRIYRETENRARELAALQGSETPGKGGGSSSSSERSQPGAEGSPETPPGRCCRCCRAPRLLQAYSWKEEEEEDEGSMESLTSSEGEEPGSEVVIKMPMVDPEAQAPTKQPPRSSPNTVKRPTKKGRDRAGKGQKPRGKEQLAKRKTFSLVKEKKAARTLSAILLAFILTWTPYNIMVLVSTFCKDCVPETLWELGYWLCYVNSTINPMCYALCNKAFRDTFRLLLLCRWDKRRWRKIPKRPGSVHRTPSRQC
Chain of D(2) dopamine receptor (Homo sapiens) (P14416 whole entry, looked up): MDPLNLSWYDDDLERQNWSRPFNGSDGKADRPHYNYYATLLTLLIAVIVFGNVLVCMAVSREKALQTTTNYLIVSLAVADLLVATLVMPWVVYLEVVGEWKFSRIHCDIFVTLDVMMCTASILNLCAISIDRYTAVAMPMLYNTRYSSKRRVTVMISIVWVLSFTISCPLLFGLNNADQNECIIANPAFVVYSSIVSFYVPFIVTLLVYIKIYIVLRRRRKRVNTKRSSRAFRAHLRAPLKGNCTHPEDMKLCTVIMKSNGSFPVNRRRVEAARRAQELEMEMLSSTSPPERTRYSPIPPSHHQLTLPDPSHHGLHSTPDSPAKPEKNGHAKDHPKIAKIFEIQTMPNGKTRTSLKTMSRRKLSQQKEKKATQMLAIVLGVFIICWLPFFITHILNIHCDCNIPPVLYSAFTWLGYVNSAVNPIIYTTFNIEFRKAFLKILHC
Chain of KiSS-1 receptor (Homo sapiens) (Q969F8 whole entry, looked up): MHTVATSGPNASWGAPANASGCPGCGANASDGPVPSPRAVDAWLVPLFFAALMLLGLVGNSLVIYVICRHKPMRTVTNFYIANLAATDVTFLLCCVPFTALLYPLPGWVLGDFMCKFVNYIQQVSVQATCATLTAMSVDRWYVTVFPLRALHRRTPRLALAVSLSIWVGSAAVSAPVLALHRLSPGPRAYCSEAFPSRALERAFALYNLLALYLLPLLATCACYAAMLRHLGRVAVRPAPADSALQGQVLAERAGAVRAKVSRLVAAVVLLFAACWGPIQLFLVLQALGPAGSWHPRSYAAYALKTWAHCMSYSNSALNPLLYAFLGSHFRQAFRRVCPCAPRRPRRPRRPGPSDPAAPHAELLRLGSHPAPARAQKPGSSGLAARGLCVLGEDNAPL
Chain of Beta-2 adrenergic receptor (Homo sapiens) (P07550 whole entry, looked up): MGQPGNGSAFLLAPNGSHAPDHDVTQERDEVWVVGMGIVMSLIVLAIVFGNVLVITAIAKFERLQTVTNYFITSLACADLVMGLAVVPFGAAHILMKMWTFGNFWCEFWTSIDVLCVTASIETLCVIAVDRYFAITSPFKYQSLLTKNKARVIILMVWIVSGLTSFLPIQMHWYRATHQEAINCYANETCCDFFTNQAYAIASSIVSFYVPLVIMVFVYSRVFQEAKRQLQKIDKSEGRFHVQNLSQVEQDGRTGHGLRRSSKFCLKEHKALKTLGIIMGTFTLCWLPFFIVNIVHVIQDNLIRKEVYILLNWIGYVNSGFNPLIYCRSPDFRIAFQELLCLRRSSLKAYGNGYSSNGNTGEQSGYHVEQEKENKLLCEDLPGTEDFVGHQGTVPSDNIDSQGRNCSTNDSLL
Chain of 5-hydroxytryptamine receptor 2A (Homo sapiens) (P28223 whole entry, looked up): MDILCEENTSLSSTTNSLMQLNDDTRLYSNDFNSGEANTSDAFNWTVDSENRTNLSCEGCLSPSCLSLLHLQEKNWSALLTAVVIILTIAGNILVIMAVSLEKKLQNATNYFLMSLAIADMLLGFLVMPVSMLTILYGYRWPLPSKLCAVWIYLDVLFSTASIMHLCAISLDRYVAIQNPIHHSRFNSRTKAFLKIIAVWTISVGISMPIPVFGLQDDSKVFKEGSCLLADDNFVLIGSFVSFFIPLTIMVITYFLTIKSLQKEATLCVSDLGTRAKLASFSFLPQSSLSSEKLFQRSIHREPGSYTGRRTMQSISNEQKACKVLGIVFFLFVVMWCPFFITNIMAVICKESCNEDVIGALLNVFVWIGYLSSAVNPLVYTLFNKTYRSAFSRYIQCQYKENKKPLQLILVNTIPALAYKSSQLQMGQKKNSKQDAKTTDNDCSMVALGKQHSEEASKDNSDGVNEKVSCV

O=C(O)Cc1cccc2ccccc12
inactive: all assays above

CC(=O)OC(C)(C)C1CC=C(C)CC1 (stereo unspecified)
not listed: [20]
inactive: all other assays above

COCC(C)O (stereo unspecified)
inactive: all assays above

O=S(=O)(O)c1ccc2ccccc2c1
inactive: all assays above

CC(=O)CC(=O)N(C)C
inactive: all assays above

OC[C@H]1O[C@H](O[C@]2(CCl)O[C@H](CCl)[C@@H](O)[C@@H]2O)[C@H](O)[C@@H](O)[C@H]1Cl
not listed: [19] | [20]
inactive: all other assays above

COc1ccc(Nc2ccccc2)c(C)c1
inactive and 21.1 µM (active): [12]
inactive: all other assays above

CC(C)Cc1ccccc1
inactive: all assays above

CCc1cccc(O)c1
inactive: all assays above

CC1COC(=O)O1 (stereo unspecified)
inactive: all assays above

CCc1cccc(CC)c1N
inactive: all assays above

NS(=O)(=O)O
inactive: all assays above

Cc1ncc([N+](=O)[O-])n1C
inactive: all assays above

NC(N)=S
inactive and 37.5 µM (active): [12]
inactive and 54.9 µM (active): [13]
inactive: all other assays above

CCC(=O)O
inactive: all assays above

CC(=O)Nc1ccc(CC(=O)O)cc1
inactive and 410 nM (active): [12]
inactive: all other assays above

c1ccncc1
inactive: all assays above

CC(=O)OC/C=C(\C)CCC=C(C)C
inactive: all assays above

Cc1ccc(O)c(-n2nc3ccccc3n2)c1
active: [2] 60.6 µM and 27.3 µM and 5.96 µM
50.9 µM (active) and inactive: [8]
inactive: all other assays above

C=CC(C)CCCC(C)(C)O (stereo unspecified)
inactive: all assays above

O=[N+]([O-])c1ccccc1C(F)(F)F
inactive: all assays above

CC(C)(C)C1CCC(O)CC1 (stereo unspecified)
inactive: all assays above

CCCCCCCCCCN
inactive: all assays above

C=CC(C)(C)C
inactive: all assays above

CC(C)c1ccc(C(C)C)cc1
inactive: all assays above

CC/C=C(\C(=O)N[C@@H]1C(=O)N2C(C(=O)OCOC(=O)C(C)(C)C)=C(COC(N)=O)CS[C@H]12)c1csc(N)n1
inactive and 29.8 µM (active): [2]
inactive: all other assays above

CCC(C)(O)CCCC(C)C (stereo unspecified)
inactive: all assays above

Cc1ccc(Cl)cc1
not listed: [20]
inactive: all other assays above

CC(=O)N[C@@H](CS)C(=O)O
inactive: all assays above

Nc1ccn([C@H]2CC[C@@H](CO)O2)c(=O)n1
inactive: all assays above
